High-throughput results deposited in PubChem BioAssay by several laboratories.
Anthrax LF prot – anthrax lethal factor protease inhibition; AID 588501; P15917; 0.12% of 360,000 active; multiplex microsphere protease cleavage assay, LF; inhibition, % at 10 µM
BoNT A protease – BoNT A light chain protease inhibition; multiplex microsphere protease substrate cleavage, flow cytometry; inhibition, % at 10 µM; 0.17% of 360,000 active; AID 588499
Vc quorum ag – quorum light induction in luxS cqsA deficient V. cholerae; AID 588436; activation, % at 18.7 µM; 0.16% of 350,000 active; V. cholerae BH1578 lux reporter, luminescence, 6 h; in the data active means activation mostly above about 9.7%, no sharp cut-off; inconclusive means no clear call, values can overlap the other calls; inactive means mostly below about 3.7%
BoNT F protease – blocks Botulinum neurotoxin F light chain protease. Multiplex microsphere protease cleavage assay, flow cytometry. inhibition, % at 10 µM. 0.22% of 360,000 active. AID 588497; in the data active means inhibition above about 35%, passing the limit was not always enough; inconclusive means no clear call, values can overlap the other calls
MazF activator – increases E. coli MazEF RNase cleavage of RNA. P0AE70. FAM/BHQ RNA-DNA oligo cleavage fluorescence, 5 h. activation, % at 20 µM. 0.32% of 350,000 active; in the data active means activation above about 50%
Bead autofluor – compound fluorescence in toxin protease inhibitor counterscreen; compound autofluorescence counterscreen, microsphere flow cytometry; stronger effect = higher value; fluorescence intensity (no concentration beside the values); 3.1% of 360,000 active; in the data active means fluorescence intensity above about 16000; inconclusive means no clear call, values can overlap the other calls
Each line names hits and unclear results; the compound was inactive in the other large screens. Hits are enriched below; roughly 3.9% of the tested compounds scored in any of these assays. Unless noted, no stated cut-off is given here; in the data, active means inhibition above about 30%; inconclusive means no clear call, values can overlap the other calls; inactive means below that.

COc1cc(CN2CCN(C(=O)c3cccc4ccccc34)CC2)cc(OC)c1O	none
CN(C)CCOC(=O)c1ccc2[nH]c3c(c2c1)CSCC3	none
COc1cc(/C=C2\C(=N)N3N=C(S(C)(=O)=O)SC3=NC2=O)cc(OC)c1OCCOc1ccccc1C	BoNT F protease inconclusive
CCCS(=O)(=O)c1nnnn1-c1cccc(OC)c1	Bead autofluor 19154
Cc1cccc(C(=O)NC2=NCCS2)c1	none
Nc1ccc2c(c1)C(=O)CCC2	none
CS(=O)(=O)Nc1cccc(NC(=O)C2Cc3c(-c4ccccc4)ccnc3O2)c1 (stereo not given)	none (no result: MazF activator)
Cc1ccc(C(=O)Nc2ccc(Cl)cc2C(=O)c2ccccc2)cc1	Bead autofluor 23597
Cc1ccc(C)c(CSc2nnc([C@@H](N)C(C)C)o2)c1	Bead autofluor 16262
COc1cccc(NC(=O)c2cc(CN3C(=O)c4ccccc4C3=O)ccc2OC)c1	none
COc1ccc(N/C=C2/CCCCC2=O)cc1	Bead autofluor 21936
Cc1ccc2[nH]c(=O)c(-c3nc4ccccn4c3NCc3ccco3)cc2c1	Bead autofluor 16211
CN(C)c1cc(C(F)(F)F)nc(-c2ccccn2)n1	Bead autofluor 16157
O=C(NCc1cccs1)c1nc2c(nnn2Cc2ccc(F)cc2)c(=O)[nH]1	Bead autofluor 16259
Cc1cc(C(=O)NC2=NCCS2)cs1	BoNT A protease inconclusive, Bead autofluor 22079
CCN1/C(=N\N)c2cccc3cccc1c23	BoNT A protease 39
COc1ccc(OCCn2cc(/C(N)=N/O)c3ccccc32)cc1	none
NNC(=O)COc1ccc(C(F)(F)F)cc1	none
O=C(NC(=S)Nc1ccc2c(c1)OCO2)c1ccc(Cl)cc1	none
COCC(=O)Nc1nc2n(n1)C(c1ccccc1Cl)CC(c1ccc(OC)cc1)N2 (stereo not given)	Bead autofluor 20336
Cc1ccc(CSc2ncnc3c2cnn3Cc2ccccc2)cc1C	Bead autofluor 21383
O=C(Nc1ccc(Cl)cn1)c1cccc(S(=O)(=O)N2CCOCC2)c1	Bead autofluor 20815
Cc1cc(C)cc(NC(=S)N2CCC(NC(=O)c3ccccc3C)CC2)c1	none
CCc1ccc(NC(=O)CC2C(=O)Nc3c2c(=O)n(C)c(=O)n3C)cc1 (stereo not given)	Bead autofluor 22007
Cc1ccc(S(=O)(=O)c2cc3c(=O)n4ccccc4nc3n(Cc3ccco3)c2=N)cc1	BoNT A protease inconclusive, Bead autofluor 20456
COc1ccc2c(c1)CCC1C2CCC2(C)C(O)C(=O)CC12 (stereo not given)	none
CC(=O)Nc1ccc(S(=O)(=O)N2CCN(c3cc4c(cc3[N+](=O)[O-])n(C)c(=O)n4C)CC2)cc1	Bead autofluor 21248
O=C1N(CN2CCC3(CC2)OCCO3)c2ccccc2C12OCCCO2	Bead autofluor 22108
NC(=O)C1CCN(CCC(=O)Nc2ccc(Br)cc2)CC1	Bead autofluor 23853
COc1ccccc1CC(=O)NNC(=O)c1ccc(C(C)(C)C)cc1	none
Oc1ccc(-n2cccc2/C=N/n2cnnc2)cc1	none
COc1c(F)c(F)c(C(=O)Nc2ccc(N3CCN(Cc4ccccc4)CC3)cc2)c(F)c1F	Bead autofluor 24627
COc1ccc(OCC(=O)N2CCN(C(=O)c3ccccc3)CC2)cc1	none
Cc1cc2c3c(c1)C1(C(=O)N3C(C)(C)CC2C)C(C#N)=C(N)Oc2n[nH]c(C)c21 (stereo not given)	BoNT A protease inconclusive, Bead autofluor 21117
COc1cc(-c2noc(-c3cccc(Cl)c3)n2)cc(OC)c1OC	Bead autofluor 22311
O=C(CNC(=O)c1cccc(-n2cccc2)c1)Nc1ccccc1Br	none
O=C(NCCc1ccccc1)c1ccc(-c2cccnc2)c2ccoc12	none (no result: MazF activator)
Cc1ccc(NCC(=O)NNC2=NCCC2)c(C)c1	none
COC(=O)c1cnn2c3c(c(C)nc12)CCCC3	none
C1=C(c2ccc(-c3ccccc3)cc2)Nc2ncnn2C1c1ccco1 (stereo not given)	MazF activator 344
O=C(NCc1cccnc1)c1sc2cc(Cl)ccc2c1Cl	none
CNC(=O)NC(=O)C(OC(=O)CCNS(=O)(=O)c1ccccc1)c1ccccc1 (stereo not given)	Bead autofluor 18283
